KLK7 zymogen act = activators of human kallikrein-7 zymogen; P49862; purified proKLK7, EDANS-DABCYL substrate fluorescence; 100% is mature enzyme control, 0% vehicle; activation, % at 7 µM; hit rate 0.9% among 370,000;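 active = activation above the mean of all tested compounds plus 3 SD, computed per campaign excluding outliers beyond control limits, cut at about 13% in these data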
Target sequence (P49862 whole entry, looked up): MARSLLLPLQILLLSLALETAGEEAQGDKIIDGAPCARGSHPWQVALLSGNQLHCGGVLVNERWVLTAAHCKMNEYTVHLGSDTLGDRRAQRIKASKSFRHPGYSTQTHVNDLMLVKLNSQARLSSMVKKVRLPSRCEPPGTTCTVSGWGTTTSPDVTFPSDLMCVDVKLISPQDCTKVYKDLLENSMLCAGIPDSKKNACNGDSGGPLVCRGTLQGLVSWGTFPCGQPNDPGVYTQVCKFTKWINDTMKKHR
ADAM10 inh = inhibits human ADAM10. O14672. recombinant ADAM10, EDANS/DABCYL FRET peptide cleavage, 3 h. inhibition, % at 7 µM. hit rate 0.62% among 370,000;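 active = inhibition above a per-campaign cutoff equal to the mean of compounds falling between control-based bounds plus 3 SD, cut at about 20% in these data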;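 note: 0% = DMSO wells while the 100% control is not disclosed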
ADAM17 inh = ADAM17 inhibition, QFRET primary screen; P78536; recombinant ADAM17, EDANS/DABCYL FRET peptide cleavage; inhibition, % at 6.95 µM; hit rate 0.83% among 370,000;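 active = inhibition above the mean of compounds lying between control limits plus 3 SD, set per campaign, cut at about 8.5% in these data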;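 note: 0% = DMSO-only wells as the low control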
NRP1-CendR mod = NRP-1/CendR interaction modulation | FAM-RPARPAR peptide binding to NRP-1, fluorescence polarization | hit rate 0.85% among 360,000 | O14786 | inhibition, % at 25 µM;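 active = inhibition or corrected inhibition above about 18%, plus a signal ratio from 0.5 to 1.5, limit read from the data, passing the limit was not always enough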
HGIII-sPLA2 inh = Inhibits HGIII-sPLA2 liposome hydrolysis, primary screen; QFRET BODIPY PC-A2 liposome hydrolysis, fluorescence; inhibition, % at 12.2 µM; hit rate 0.56% among 370,000;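 active = inhibition above mean plus 3 SD of compounds lying within the high and low control bounds, cut at about 19% in these data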;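 note: 0% = median of test compound wells and 100% = no enzyme DMSO wells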
Active calls of the source: *; i = inactive; x = not tested or not shown; ! = not active in a repeat. Sampled rows, rich in hits. Any-hit rate of the full collection: about 3.4%.

SMILES	KLK7 zymogen act	ADAM10 inh	ADAM17 inh	NRP1-CendR mod	HGIII-sPLA2 inh
CCOC(=O)C1=CCN(S(=O)(=O)c2ccc(Br)cc2)C1c1ccc(F)cc1 (stereo unspecified)	0	-8	1	x	-4
CCOC(=O)Cc1cnc(NC(=O)NC(C(=O)OCC)(c2ccccc2)C(F)(F)F)s1 (stereo unspecified)	-1	9	3	37*	-13
CC(=O)c1cc(-c2ccc(-c3cc(C(=O)O)c4ccccc4n3)cc2)c(=O)n2c1CCC2	-1	-61	-24	x	15
CCOc1ccc(-c2[nH]nc3c2C(c2ccc(O)cc2)C(C#N)=C(N)O3)cc1 (stereo unspecified)	1	-6	-8	3	-58
COC(=O)[C@]12C[C@H](CC(=O)N3CCN(C(=O)C4CC4)CC3)C(=O)N(CCC3=CCCCC3)C1=C[C@H](C(C)(C)C)O[C@@H]2C	0	8	2	x	-13
COc1ccc(-n2c(SCC(=O)Nc3cccc4ccccc34)nnc2-c2ccco2)cc1	1	11	4	x	-13
Cc1cc(Cl)ccc1OCC(=O)NNC(=O)C1CCCO1 (stereo unspecified)	0	0	-9	25*	-5
CCN(CC)S(=O)(=O)c1ccc2oc(C(=O)NCc3ccc(F)cc3)c(C)c2c1	0	22*	8.8*	-3	-27
COc1ccc(-c2csc(N)n2)cc1	0	-7	1	31*	6
OCCOCCn1c(CCNc2nc(-c3ccc(Cl)cc3)cs2)nc2cc(Cl)c(Cl)cc21	0	13	2	36*	-6
O=S(=O)(Nc1ccc(Cl)cc1NS(=O)(=O)c1ccccc1)c1ccccc1	0	18	4	17*	-64
COC(=O)C1CN(Cc2cn(Cc3ccccc3)nn2)CCS(=O)(=O)N1Cc1ccc(F)cc1 (stereo unspecified)	0	-8	-4	x	8
O=C(Nc1ccc(Cl)cc1)c1ccc(CN2CCc3ccccc3C2)cc1	0	3	2	6	20*
CC(=O)C(=Cc1ccc(Cl)cc1)C(=O)c1ccccc1	0	-6	-1	22*	-2
Cc1ccc(-c2nc3ncccn3c2NC(=O)c2ccc(F)cc2)cc1	13	-345	-110	x	-2
O=C1C(=Cc2cn(-c3ccccc3)nc2-c2ccc(OCc3ccccc3)cc2)SC(=S)N1CCS(=O)(=O)O	0	29*	5	-151	15
CC(C)n1c(NCc2ccc(N(C)C)cc2)nc2ccccc21	0	-6	2	29*	7
Cc1onc(-c2ccccc2)c1C(=O)Nc1c(C)n(C)n(-c2ccccc2)c1=O	0	-7	-1	38*	8
Cc1ccc2oc(=O)c(/C=C(\O)c3cccs3)nc2c1	1	4	1	130	-8
C[C@H]1COc2cc(Br)ccc2S(=O)(=O)N1Cc1cn(Cc2ccc(Cl)cc2)nn1	1	7	0	x	-3
Cc1cc(NC(=O)/C=C/c2ccccc2Cl)no1	0	7	2	0	-2
CC(=O)N1CCCN(C(=O)C2CCN(c3ncnc4c3sc3cccc(F)c34)CC2)CC1	1	-67	-20	x	3
COc1ccc(C2=Nc3ccccc3NC(=O)C2N(C(=O)c2cnc(C)cn2)c2ccc(N3CCOCC3)cc2)cc1 (stereo unspecified)	0	-4	-2	22*	-8
Cc1ccc(Cn2c(SCC(=O)Nc3cc(C)on3)nc3ccccc3c2=O)cc1	0	5	-6	28*	8
COc1ccccc1NCCC(=O)O	0	-4	-3	4	1
SMILES	KLK7 zymogen act	ADAM10 inh	ADAM17 inh	NRP1-CendR mod	HGIII-sPLA2 inh
CC(=O)OC12CCCN(C1)/C(=C/c1ccccc1)C2 (stereo unspecified)	1	-2	6	x	2
C#CCNC(=O)c1ccc(OCc2ccccc2)cc1Cl	0	-9	2	19	10
CC(=O)Nc1ccc(S(=O)(=O)Nc2nc3ccccc3nc2Nc2ccccc2)cc1	-1	-9	-4	5	-15
O=C(O)c1ccccc1NSc1ccccc1[N+](=O)[O-]	0	-23	-6	-6	-14
CC(C)n1nccc1NC(=O)COC(=O)c1ccc(NC(N)=O)cc1	1	-7	-2	24*	2
Cc1ccc(C2(C)NC(=O)N(CC(=O)N(C)CC(=O)Nc3cccc(F)c3)C2=O)cc1 (stereo unspecified)	0	-8	-3	6	1
O=C(N1CCOCC1)N1CC[C@H]2[C@H](CCCN2Cc2cc(F)cc(F)c2)C1	0	3	0	x	8
Cn1c(Cc2cccs2)nnc1SCC(=O)Nc1ccc(OCc2ccccc2)cc1	0	11	2	x	-17
CC1CCC(NC(=O)C2CCC(CNS(=O)(=O)c3cccc4cccnc34)CC2)CC1 (stereo unspecified)	0	12	-2	21*	1
O=C(O)CCN1C(=O)c2ccc(NC(=O)c3ccco3)cc2C1=O	-10	-75	-24	21*	-3
CCOC(=O)c1c(NC(=O)c2c(C)noc2C)sc2c1CCCCC2	x	x	x	35*	x
CCC(=O)N[C@H]1C[C@@H]2O[C@@H](CO)CC[C@@H]2O[C@@H]1CCc1ccc(-c2cccc(OC)c2)cc1	1	-6	-4	x	-13
O=S1(=O)c2c(cccc2N2CCC[C@@H]2CO)O[C@H]2CCN1C2	1	3	-2	x	0
O=C(O)c1nn(-c2ccc(Cl)cc2)ccc1=O	0	2	0	19*	5
O=C(Nc1cccc(Cl)c1)Nc1ccc2nccnc2c1	0	-31	-11	-2	-17
CN(C)CCOC(c1ccc(Cl)cc1)c1ccccn1 (stereo unspecified)	-1	-10	-3	21*!	-1
COc1ccc(CN2C(=O)CCC2(C)c2nnnn2-c2c(C)cccc2C)cc1 (stereo unspecified)	0	-4	-5	23*	0
Cc1c(C(C)c2ccccc2O)c2ccccc2n1C (stereo unspecified)	3	-3	2	x	3
O=S(=O)(Nc1ccc(Cl)nn1)c1ccccc1	0	-1	-4	-4	6
O=C(Nc1ccc(Oc2ccccc2)nc1)C1CCN(Cc2cccc(F)c2)CC1	0	-10	3	27*	-10
COc1cccc(NC(=O)CN(C)C(=O)CN2C(=O)NC(C)(c3ccc(C)cc3)C2=O)c1 (stereo unspecified)	0	-8	-7	19*	-1
